This is a sample that favours compounds with a hit; in the whole collection about 3.5% have one here.
TEAD-YAP inh = TEAD-YAP interaction inhibition; HEK-TIYL cells, TEAD-Gal4/YAP UAS-luciferase luminescence; inhibition, % at 9.12 µM; 640,000 compounds, 1.4% hits; in the data active means inhibition above about 32%;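 further: 0% = median of test compound wells and 100% = reference inhibitor wells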
GPR151 activ = activates the human receptor GPR151 | activation, % at 11.2 µM | 650,000 compounds, 1% hits | PathHunter beta-arrestin GPR151 cells, luminescence | AID 1508602; in the data active means activation above about 4.9%;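 further: 0% = median of compound wells and 100% = cells with positive control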
Target sequence (Q8TDV0 whole entry, looked up): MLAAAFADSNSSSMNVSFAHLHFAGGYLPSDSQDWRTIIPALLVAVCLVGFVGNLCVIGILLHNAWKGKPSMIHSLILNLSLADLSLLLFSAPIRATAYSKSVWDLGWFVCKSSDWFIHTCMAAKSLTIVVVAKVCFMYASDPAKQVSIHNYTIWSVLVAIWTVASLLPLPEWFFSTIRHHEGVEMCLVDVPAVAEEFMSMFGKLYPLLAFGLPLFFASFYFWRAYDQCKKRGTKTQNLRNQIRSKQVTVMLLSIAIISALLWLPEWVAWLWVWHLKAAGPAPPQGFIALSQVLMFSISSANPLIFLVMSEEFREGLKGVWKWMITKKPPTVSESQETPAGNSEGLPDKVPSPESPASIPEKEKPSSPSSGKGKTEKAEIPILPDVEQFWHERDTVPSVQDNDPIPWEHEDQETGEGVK
FBW7 act = activators of human E3 ligase FBW7 | normalized activity (activation), % at 26.1 µM | Q969H0 | AlphaScreen FBW7–phospho-cyclin E peptide binding, activator screen | AID 1259310 | 650,000 compounds, 0.13% hits; in the data active means normalized activity above about 1.9%;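 further: purified mutant Fbw7 with reduced substrate affinity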
MITF inh = inhibitors of human MITF | O75030 | AlphaScreen MITF homodimerization, bead proximity signal | inhibition, % at 2.6 µM | 650,000 compounds, 0.91% hits | AID 1259374; in the data active means inhibition above about 50%;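 further: 0% = vehicle wells with protein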
GPR151 conf act = human GPR151 activation, confirmation screen | shares compounds with GPR151 activ | GPR151 PathHunter beta-arrestin cells, luminescence, 90 min; % of EA-reagent control over plate median | activation, % at 11.2 µM | 6,700 tested, under 10 active | AID 1508609;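 active means mean percent activation across replicates above the confirmation screen cutoff of 4.91%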
GPR119 counter = counter-screen for GPR151 activators: effect on human GPR119. 6,700 compounds, 0.3% hits. activation, % at 11.2 µM. GPR119 PathHunter beta-arrestin cells, luminescence, 90 min; 0 = compound-well median, 100 = enzyme-acceptor control. shares compounds with GPR151 activ;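 active means mean percent activation in the counterscreen above 29.09%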;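 further: counterscreen on off-target GPR119 to flag nonselective hits from the GPR151 activator screen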
Starred values were filed as active, the others as inactive; · = no result given; ! = repeats disagree.

SMILES | TEAD-YAP inh | GPR151 activ | FBW7 act | MITF inh | GPR151 conf act | GPR119 counter
COc1cccc(/C=N/NC(=O)/C(=C\c2cccs2)NC(=O)c2ccccc2)c1O | 15 | 6.2* | 0 | -66 | 0 | -12
CCOC(=O)CNC(=O)c1ccc(OC)c(Br)c1 | -6 | 5.6* | 0 | -11 | 0 | 2
Cc1cccc(NC(=O)CCc2ccccc2)c1 | -22 | 7.8* | 0 | 2 | 0 | -1
Fc1ccc(C(c2nnnn2Cc2ccco2)N2CCN(Cc3ccccc3)CC2)cc1 (stereo unspecified) | -2 | 5.8* | 0 | -1 | 0 | -2
c1ccc(-c2nc3ccccc3s2)cc1 | -36 | -2 | 0 | 8 | · | ·
O=C1C(=O)N(CCN2CCOCC2)C(c2cccnc2)/C1=C(/O)c1ccc(S(=O)(=O)N2CCOCC2)cc1 (stereo unspecified) | 3 | 6.5* | 0 | 14 | 1 | 3
CC(C(=O)Nc1nc2ccccc2s1)N1C(=O)c2ccccc2C1=O (stereo unspecified) | -7 | 9.7* | 0 | 2 | 1 | -14
O=c1oc2c(CN3CCOCC3)c(O)ccc2cc1-c1ccc(F)cc1 | -4 | 14* | 1 | 7 | 0 | -3
CN(CCO)c1ncnc2sccc12 | 6 | 6.6* | 0 | -1 | 0 | 4
COCc1[nH]nc2c1C1(CCOC1C)C(C#N)=C(N)O2 (stereo unspecified) | 4 | 0 | 1 | 6 | · | ·
CCOC(=O)CSc1nc2cc(C(=O)OC)ccc2c(=O)n1Cc1ccc2c(c1)OCO2 | 7 | -1 | 0 | -4 | · | ·
COc1ccccc1CNC(=O)c1cnn2c(C)c(Cc3ccc(C)cc3)c(C)nc12 | -4 | 5.6* | 0 | -7 | 0 | 12
CCc1ccccc1S(=O)(=O)Cc1ccc(C(=O)NC2CCCC2)o1 | 8 | 3 | 1 | 14 | · | ·
CN(C)CCN1N=C(C(C)(C)C)Cn2c(cc3ccccc32)C1=O | 3 | 1 | 0 | 10 | · | ·
Cc1ccc2c(Cn3cc(C(F)(F)F)cc(Cl)c3=O)cc(=O)oc2c1 | -3 | 7.6* | 0 | -8 | -1 | -7
O=C(Nc1cccc(O)c1)c1nn2c(C(F)(F)F)cc(-c3ccco3)nc2c1Br | 6 | 0 | 0 | -3 | · | ·
CC(=O)Nc1cc(C(=O)O)cc(N)c1Cl | 0 | 5.5* | 0 | 16 | -1 | -2
CN(Cc1nc(-c2ccccc2)no1)S(=O)(=O)c1ccc(Cl)cc1 | 5 | 5.5* | 0 | 3 | -1 | -8
CC(C)N1C(=O)C(O)(CC(=O)c2ccc(Br)cc2)c2ccccc21 (stereo unspecified) | -1 | 3 | 0 | 0 | · | ·
COc1ccc(CCc2nnc(CCC(=O)NCc3ccccc3F)o2)cc1 | -47 | 0 | 0 | -26 | · | ·
Cc1ccc(CN2CCc3nnc(CNC(=O)c4ccccc4)n3CC2)cc1 | 5 | 6.0* | 0 | 6 | 0 | 5
Cc1ccc(NC(=O)CC(C)(C)C)cc1Cl | -6 | 5.2* | 0 | -2 | 0 | 5
Nc1c(C(=O)Nc2ccc(F)cc2)sc2nc(-c3ccc4c(c3)OCO4)ccc12 | -13 | 0 | 0 | -15 | · | ·
CCN(CC)S(=O)(=O)c1ccc(-c2csc(=Nc3cccc4ccccc34)n2C)cc1 | 5 | 1 | 0 | 7 | · | ·
Cc1c(C(=O)C(=O)NC(C)C)c2ccccc2n1C | -2 | 6.3* | 0 | 6 | 0 | 3
SMILES | TEAD-YAP inh | GPR151 activ | FBW7 act | MITF inh | GPR151 conf act | GPR119 counter
CCOC(=O)N1CCN(S(=O)(=O)c2ccc(C(=O)Nc3ccc(C(C)=O)cc3)cc2)CC1 | -11 | 1 | 0 | -4 | · | ·
O=C(Cn1nc2oc3ccccc3n2c1=O)NC1CCCC1 | 2 | 7.8* | 0 | -4 | 0 | 9
CCOc1ccc2nc(N=C(NC(C)=O)NC(C)=O)nc(C)c2c1 | -56 | 0 | 0 | -7 | · | ·
CC(=O)c1ccc(OCc2cc(C(=O)NC(C)CCn3cccn3)no2)cc1 (stereo unspecified) | -49 | 6.3* | 0 | 9 | 1 | -3
CCOC(=O)c1cc(-c2ccccc2)sc1NC(=O)c1ccncc1 | -8 | 1 | 0 | 9 | · | ·
COc1ccc(-c2nc3ccccc3o2)cc1N | 19 | -6 | 0 | 0 | · | ·
O=C(Nc1ccc(S(=O)(=O)NCc2ccccc2)cc1)N1CCCC1 | 1 | 7.0* | 0 | 1 | 0 | 15
CN1C(=O)OC2(C)CCc3ccccc3C12C (stereo unspecified) | 5 | 5.0* | 0 | -10 | 0 | 8
COCCN1C(=O)/C(=C\c2cc(C)n(-c3ccc(Cl)cc3)c2C)C(C(=O)OC)=C1C | -6 | -1 | 0 | 15 | · | ·
O=S1(=O)CC(c2ccccc2)CS(=O)(=O)C1CN1CCCCC1 (stereo unspecified) | 5 | 2 | 0 | -2 | · | ·
CC(C)N(CCNc1nc(Nc2cccc(N(C)C)c2)nc2c1ncn2-c1ccsc1)C(C)C | 2 | 5.7* | 0 | 9 | -1 | -13
OCCC1CN(Cc2ccncc2)CCN1Cc1ccccc1F (stereo unspecified) | 4 | 6.6* | 0 | 9 | 1 | -6
COc1ccc(CCNC(=O)c2cc(Cc3cccc(OC)c3)no2)cc1 | -46 | -1 | 0 | 1 | · | ·
CN1C(=O)N(C)c2cccc3cccc1c23 | -17 | -1 | 0 | 1 | · | ·
Cc1nc2cnc(-c3cnn(Cc4ccccc4)c3)cn2c1NC(=O)CC(C)C | 9 | 0 | 0 | 10 | · | ·
O=C(CSc1nc2ccccc2o1)Nc1ccccc1C(F)(F)F | -17 | 5.2* | 0 | 10 | 2 | 5
COc1cc([C@@H]2c3cc4c(cc3[C@@H](O[C@@H]3O[C@@H]5CO[C@@H](C)O[C@H]5[C@H](O)[C@H]3O)[C@H]3COC(=O)[C@H]23)OCO4)cc(OC)c1O | -35 | 1 | 0 | 0 | · | ·
COc1ccc(C(=O)N/C(=C\c2ccc(F)cc2)C(=O)Nc2cc([N+](=O)[O-])ccc2C)cc1 | -11 | -2 | 0 | -4 | · | ·
CC(=O)Nc1ccc(OCC(O)CNC2CCCC2)cc1 (stereo unspecified) | -1 | 5.5* | 0 | 24 | 1 | 12
CCc1cccc(C)c1NC(=O)CSc1ncn[nH]1 | 4 | 7.4* | 0 | 18 | 0 | -6
COc1ccc(C(=O)N2CCNC(=O)C2CC(=O)Nc2ccc(C)c(C)c2)cc1 (stereo unspecified) | 10 | 5.6* | 0 | 13 | 1 | -6
COc1ccc(NC(=O)CCC(=O)OC(C)C(=O)c2ccccc2)cc1 (stereo unspecified) | -10 | 0 | 0 | 9 | · | ·
CC(=O)NC1=NN(C(C)=O)C(C)(c2ccc3ccccc3c2)S1 (stereo unspecified) | 4 | 0 | 0 | 1 | · | ·
O=C(Nc1ccc2nsnc2c1)N1CCCCCC1 | -42 | 6.1* | 0 | -9 | 0 | -4
